For assay [1], the target named is Guanine nucleotide-binding protein G(i) subunit alpha-1 (Homo sapiens) (UniProt P63096). Kind of assay: qHTS Assay for Inhibitors of RGS12 GoLoco Motif Activity (Green Fluorophore) (AID 879).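 Further: negative values mean loss of peptide binding seen as reduced polarization.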 The conditions noted are these: Galphai1/FITC-RGS12 GoLoco peptide, fluorescence polarization; series mostly up to 57.1 µM. In a few lines:
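Fluorescence polarization assay: 50 nM Gαi1 with 10 nM FITC-labeled RGS12 GoLoco peptide in 10 mM Tris pH 7.5, 150 mM NaCl, 0.1 mM GDP, 0.05% NP40, 10 min at room temperature with compound.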
(qHTS replaces the single test concentration by a dilution series.)

Assay [2] can be described thus: qHTS Assay for Identification of Small Molecule Antagonists for NFkB Signaling Pathway (AID 895; active means well fitted inhibition curve with a large enough effect in the signal ratio, with a control signal flat, not every such curve was filed as active; the % refers to the signal ratio). As to conditions: NFkB beta-lactamase reporter cells, FRET ratio 460/530, stimulated with 10 pM TNF alpha; series mostly up to 38.3 µM. In a few lines: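 ME-180 NFkB-bla cells (beta-lactamase under NFkB response element), plated overnight, treated with compound then 10 pM TNF alpha (about EC50) for 5 hrs at 37 C. LiveBLAzer FRET read at 460/530 nm emission, 405 nm excitation.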

Assay [3] deals with Pyruvate kinase (Leishmania mexicana) (UniProt Q27686). Nature of the assay: qHTS Validation Assay for Inhibitors of Leishmania Mexicana Pyruvate Kinase (AID 945). Further: potency means the concentration at half of the fitted maximal effect. The conditions noted are these: purified L. mexicana pyruvate kinase, enzyme activity, E451W mutant enzyme; series mostly up to 57.5 µM. Summed up: (§1)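 Read-out: luminescence from PKLight stop/detection reagent, data normalized to DMSO. Reaction: 0.2 nM E451W LmPYK, 0.5 mM PEP, 0.1 mM ADP, pH 7.2, 1 h room temperature.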
Sequence of Pyruvate kinase (Leishmania mexicana) (Q27686 2-499 E452W): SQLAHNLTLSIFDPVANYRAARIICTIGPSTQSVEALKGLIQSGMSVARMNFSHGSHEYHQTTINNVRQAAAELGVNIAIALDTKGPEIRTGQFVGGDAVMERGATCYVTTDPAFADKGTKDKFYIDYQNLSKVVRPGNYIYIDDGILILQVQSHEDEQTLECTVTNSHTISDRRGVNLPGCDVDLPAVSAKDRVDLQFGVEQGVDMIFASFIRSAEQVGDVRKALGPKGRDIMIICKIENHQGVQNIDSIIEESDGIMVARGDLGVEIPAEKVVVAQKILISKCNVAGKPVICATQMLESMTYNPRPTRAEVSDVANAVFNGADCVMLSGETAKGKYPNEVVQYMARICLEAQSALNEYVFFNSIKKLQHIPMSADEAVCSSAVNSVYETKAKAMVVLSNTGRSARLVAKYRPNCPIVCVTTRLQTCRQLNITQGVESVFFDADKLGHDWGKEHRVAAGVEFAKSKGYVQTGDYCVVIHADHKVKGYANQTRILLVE

In assay [4] the target is Pyruvate kinase PKM (Homo sapiens) (UniProt P14618). Kind of assay: qHTS Assay for Activators of Human Muscle Pyruvate Kinase (AID 954; active means well fitted curve in the direction sought with a large enough effect, not every such curve was filed as active). As to conditions: purified human muscle pyruvate kinase, luciferase-coupled luminescence, 1 h; series mostly up to 57.5 µM. In a few lines: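 Enzyme was run at intermediate activity so both inhibitors and activators could be detected. ATP formed from ADP and PEP by 0.1 nM human PKM2 during a 1 h room-temperature incubation was quantified by coupled luciferase luminescence.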
Sequence of Pyruvate kinase PKM (Homo sapiens) (P14618 whole entry, looked up): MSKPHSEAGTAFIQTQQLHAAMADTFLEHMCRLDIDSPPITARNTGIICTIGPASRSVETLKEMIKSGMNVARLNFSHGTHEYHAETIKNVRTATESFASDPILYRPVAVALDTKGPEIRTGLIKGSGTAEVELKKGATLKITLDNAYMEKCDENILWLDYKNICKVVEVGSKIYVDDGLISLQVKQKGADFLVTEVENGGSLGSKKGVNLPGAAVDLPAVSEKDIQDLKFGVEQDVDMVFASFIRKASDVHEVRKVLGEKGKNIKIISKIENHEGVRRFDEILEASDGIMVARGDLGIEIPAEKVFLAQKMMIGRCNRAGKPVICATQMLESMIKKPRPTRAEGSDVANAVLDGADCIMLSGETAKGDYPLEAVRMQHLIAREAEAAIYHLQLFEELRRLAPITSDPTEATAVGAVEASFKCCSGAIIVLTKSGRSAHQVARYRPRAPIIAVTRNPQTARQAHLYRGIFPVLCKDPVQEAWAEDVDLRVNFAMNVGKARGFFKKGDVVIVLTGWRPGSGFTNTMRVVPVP

Assay [5] has the same target. Kind of assay: qHTS Assay for Inhibitors of Human Muscle Pyruvate Kinase (AID 958). The conditions noted are these: purified human PKM enzyme activity. Summed up: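 Purified human PKM2 (0.1 nM) with 0.5 mM PEP (Km) and 0.1 mM ADP in 50 mM imidazole pH 7.2, KCl, MgCl2, 1 h at room temperature; ATP formed read by coupled luciferase luminescence. Normalized to no-enzyme/110 uM thiadiazolimine inhibition; 0.3 nM enzyme column for activation.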

The target of assay [6] is Pyruvate kinase (Leishmania mexicana) (UniProt Q27686). Nature of the assay: qHTS Validation Assay for Activators of Leishmania Mexicana Pyruvate Kinase (AID 959). The conditions noted are these: purified L. mexicana pyruvate kinase, enzyme activity; series mostly up to 57.5 µM. In a few lines: as §1
Assay [7] has as its target Alpha-galactosidase A (Homo sapiens) (UniProt P06280). Nature of the assay: Counterscreen for Glucocerebrosidase Inhibitors: qHTS Assay for Human alpha-Galactosidase at pH 4.5 (AID 992). The conditions noted are these: purified enzyme, fluorogenic substrate; series mostly up to 76.9 µM. Summed up:
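Read-out is 4-methylumbelliferone fluorescence (365 nm excitation, 440 nm emission) after a pH 10 NaOH/glycine stop. Reactions held 2 nM enzyme and 80 uM substrate at pH 4.5 for 20 min at room temperature.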
For orientation: A counterscreen serves to expose hits that act by an unwanted route or on another target.

The target of assay [8] is DNA dC->dU-editing enzyme APOBEC-3G (Homo sapiens) (UniProt Q9HC16). Nature of the assay: qHTS for inhibitors of Vif-A3G interactions: Validation (AID 588379). As to conditions: Vif-A3G protein interaction assay; series mostly up to 46.1 µM. Summed up:
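HeLa cells stably expressing Vif and A3G-eYFP, 700 cells/well, incubated overnight at 37 deg C, then exposed to compound overnight at 37 deg C. Inhibition of Vif-mediated degradation read as increased yellow fluorescence (Ex 488/Em 500-530) by laser-scanning cytometry.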

A short description of assay [9]: S16 Schwann cell viability assay (CellTiter-Glo assay) (AID 624031).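 Further: cellular ATP luminescence as a viability measure; nearly all actives have a fitted effect of over 70% in size.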 The conditions noted are these: S16 rat Schwann cells viability, 24 h; series mostly up to 57.5 µM. Summed up: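 This viability control uses native rat S16 Schwann cells grown in DMEM plus 10% FBS. After a 24 h compound treatment at 37 °C, CellTiter-Glo luminescence reports ATP content, scaled against DMSO-treated and cell-free wells.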
On the technique in general: In ATP-based viability assays light output follows the ATP content of the culture.

A short description of assay [10]: S16 Schwann cell PMP22 intronic element firefly luciferase assay (AID 624032). Further: nearly all actives have a fitted effect of over 30% in size. As to conditions: S16 rat Schwann cells, PMP22 element FLuc, 24 h; series mostly up to 57.5 µM. Summed up: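 Rat S16 Schwann cells stably carrying firefly luciferase driven by a PMP22 intronic element, in 10% FBS, treated 24 h at 37 C. ONE-Glo luminescence normalized to PTC124 control and DMSO (0%); curves classed by r2, magnitude and activity.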

In a further assay the test system is AA1029. Kind of assay: qHTS profiling for inhibitors of Plasmodium falciparum proliferation (AID 504749). Further: nearly all actives have a fitted effect of over 60% in size. The conditions noted are these: P. falciparum in erythrocytes, SYBR Green DNA, 72 h; series mostly up to 28.7 µM. In a few lines: (§2)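 Readout was DNA-dye fluorescence from lysed cultures, ex 485/em 535 nm. Parasitized red cells had grown 72 h with compound; data scaled between 0.29 uM artemisinin and DMSO wells and corrected using vehicle-only plates.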

The subject of a further assay is CP260. Described as above. The conditions noted are these: P. falciparum in erythrocytes, SYBR Green DNA, 72 h; series mostly up to 28.7 µM. In a few lines:
as §2

The next assay relates to CP297. The assay is described as above. As to conditions: P. falciparum in erythrocytes, SYBR Green DNA, 72 h; series mostly up to 28.7 µM. Summed up: as §2
For another assay, the system named is CP315. The assay is described as above. The conditions noted are these: P. falciparum in erythrocytes, SYBR Green DNA, 72 h; series mostly up to 28.7 µM. In a few lines: as §2
A further assay has as its system DIV14. The assay is described as above. The conditions noted are these: P. falciparum in erythrocytes, SYBR Green DNA, 72 h; series mostly up to 28.7 µM. In a few lines: as §2
A further assay deals with DIV17. The assay is described as above. As to conditions: P. falciparum in erythrocytes, SYBR Green DNA, 72 h; series mostly up to 28.7 µM. In a few lines: as §2
The test system of another assay is JCK. Described as above. As to conditions: P. falciparum in erythrocytes, SYBR Green DNA, 72 h; series mostly up to 28.7 µM. Summed up:
as §2

The subject of another assay is N140. The assay is described as above. As to conditions: P. falciparum in erythrocytes, SYBR Green DNA, 72 h; series mostly up to 28.7 µM. Summed up:
as §2

The next assay relates to PC15. Described as above. The conditions noted are these: P. falciparum in erythrocytes, SYBR Green DNA, 72 h; series mostly up to 28.7 µM. In a few lines: as §2
The subject of a further assay is TAB165. The assay is described as above. The conditions noted are these: P. falciparum in erythrocytes, SYBR Green DNA, 72 h; series mostly up to 28.7 µM. In a few lines:
as §2

Results filed as inconclusive are left out. Active and inactive are the calls of the source. Unless noted, the call rests on the fitted dose curve; in most records, active means well fitted curve in the direction sought with a large enough effect; inconclusive means small, poorly fitted or top-dose-only effect, or another doubt; inactive means no such curve, though single readings can be large; an effect the other way counts as inactive or inconclusive.

Sequence of Guanine nucleotide-binding protein G(i) subunit alpha-1 (Homo sapiens) (P63096 whole entry, looked up): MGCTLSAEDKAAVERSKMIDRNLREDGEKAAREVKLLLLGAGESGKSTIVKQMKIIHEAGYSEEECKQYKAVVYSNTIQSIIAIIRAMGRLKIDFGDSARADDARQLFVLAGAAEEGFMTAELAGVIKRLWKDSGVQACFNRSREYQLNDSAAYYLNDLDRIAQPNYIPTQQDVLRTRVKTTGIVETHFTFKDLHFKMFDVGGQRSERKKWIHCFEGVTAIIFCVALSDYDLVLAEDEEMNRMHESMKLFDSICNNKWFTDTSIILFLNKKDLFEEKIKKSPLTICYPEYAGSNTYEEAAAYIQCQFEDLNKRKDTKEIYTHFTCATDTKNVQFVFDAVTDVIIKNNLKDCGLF
Sequence of DNA dC->dU-editing enzyme APOBEC-3G (Homo sapiens) (Q9HC16 whole entry, looked up): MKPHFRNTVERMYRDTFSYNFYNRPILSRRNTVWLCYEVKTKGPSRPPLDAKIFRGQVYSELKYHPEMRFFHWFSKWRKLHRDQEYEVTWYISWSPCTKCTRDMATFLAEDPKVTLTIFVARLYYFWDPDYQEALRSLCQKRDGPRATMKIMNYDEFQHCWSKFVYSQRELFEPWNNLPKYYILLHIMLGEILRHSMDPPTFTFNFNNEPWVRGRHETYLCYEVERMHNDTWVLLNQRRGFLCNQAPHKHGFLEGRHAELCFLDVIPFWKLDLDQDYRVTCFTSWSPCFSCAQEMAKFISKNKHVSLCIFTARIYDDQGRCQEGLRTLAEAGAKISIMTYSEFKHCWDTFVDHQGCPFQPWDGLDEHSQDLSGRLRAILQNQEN
Sequence of Alpha-galactosidase A (Homo sapiens) (P06280 whole entry, looked up): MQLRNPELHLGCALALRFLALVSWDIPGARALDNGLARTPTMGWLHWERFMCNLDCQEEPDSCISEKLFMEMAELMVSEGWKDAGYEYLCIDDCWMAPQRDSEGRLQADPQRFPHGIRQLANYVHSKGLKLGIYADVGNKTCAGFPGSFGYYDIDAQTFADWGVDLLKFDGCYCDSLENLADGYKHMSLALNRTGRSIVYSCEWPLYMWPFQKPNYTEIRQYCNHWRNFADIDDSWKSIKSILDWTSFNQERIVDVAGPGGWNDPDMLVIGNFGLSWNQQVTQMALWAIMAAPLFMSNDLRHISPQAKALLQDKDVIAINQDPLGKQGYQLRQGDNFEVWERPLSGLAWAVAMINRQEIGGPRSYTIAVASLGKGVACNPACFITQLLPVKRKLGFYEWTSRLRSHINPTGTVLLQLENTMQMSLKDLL

In the case of `Oc1ccc(/C=C\c2cc(O)cc(O)c2)cc1`, the molecule was called inactive in assay [1], in assay [4], in assay [6], in [7], in assay [8] and in assay [9]. The Potency entry (in [2]; in assay [10]; with AA1029; in the assay with CP260; in the assay with CP297; in the assay on CP315) was “inactive” in each case. Further, the Potency result with DIV14, with DIV17, with JCK, in the assay with N140, in the assay on PC15 and in the assay on TAB165 was “inactive” in each case. Moreover, the Potency is 2510 nM (active) in [3] and 3160 nM (active) in assay [5].

(Values after PubChem BioAssay (NCATS).)
